# Laboratory results published in article PMC4081100, “A DNA-binding-site landscape and regulatory network analysis for NAC transcription factors in Arabidopsis thaliana”.
# Experiments:
# Experiment in all cases: universal protein binding microarray (PBM); transcription factors of Arabidopsis thaliana; high values mean tight binding
# GST-ATAF1 NAC domain = target: T1, GST-ATAF1 NAC domain (Arabidopsis thaliana, UniProt Q39013 7-158); conditions: protein: recombinant; tags: GST; chain copies: 2; dsDNA, one strand shown
# T1 sequence: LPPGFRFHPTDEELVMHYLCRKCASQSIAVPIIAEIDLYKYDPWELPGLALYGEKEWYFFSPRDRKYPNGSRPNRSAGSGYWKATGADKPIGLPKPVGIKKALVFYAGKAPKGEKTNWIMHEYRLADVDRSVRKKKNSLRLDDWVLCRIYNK
# Method in brief: (§1)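 For zinc-finger proteins, zinc acetate was added while GST-tagged NAC-domain, full-length or DNA-binding-domain proteins were induced in cells. Purification used glutathione–Sepharose 4B, and quantification used A280 or anti-GST western blot. Custom all-10-mer Agilent 4 × 180K arrays, made double-stranded by primer extension, each received a protein at 200 to 500 nM final in duplicate. Scoring covered gapped and ungapped 8-mers, with binding given as the normalised enrichment score (E-score).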
# [1] = target: T2, GST-ANAC092(1-285) full length (Arabidopsis thaliana, UniProt Q9FKA0 1-285); conditions: protein: recombinant; tags: GST; chain copies: 2; dsDNA, one strand shown
# T2 sequence: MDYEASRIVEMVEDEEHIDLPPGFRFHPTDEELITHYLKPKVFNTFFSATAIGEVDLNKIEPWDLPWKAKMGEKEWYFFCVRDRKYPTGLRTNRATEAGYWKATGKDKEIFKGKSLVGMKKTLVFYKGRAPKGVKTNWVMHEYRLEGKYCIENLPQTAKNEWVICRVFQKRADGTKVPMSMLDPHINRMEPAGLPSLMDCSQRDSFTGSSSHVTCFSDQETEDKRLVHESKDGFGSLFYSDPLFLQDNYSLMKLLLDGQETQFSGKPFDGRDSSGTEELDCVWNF
# Method in brief: as §1
# GST-SND1(1-203) = target: T3, GST-SND1(1-203) (Arabidopsis thaliana, UniProt Q9LPI7 1-203); conditions: protein: recombinant; tags: GST; chain copies: 2; dsDNA, one strand shown
# T3 sequence: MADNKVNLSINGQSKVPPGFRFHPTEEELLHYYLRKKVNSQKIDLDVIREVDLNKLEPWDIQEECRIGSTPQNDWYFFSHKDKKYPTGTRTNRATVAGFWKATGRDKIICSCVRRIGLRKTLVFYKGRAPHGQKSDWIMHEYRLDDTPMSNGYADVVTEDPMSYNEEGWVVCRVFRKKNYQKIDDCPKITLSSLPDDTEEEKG
# Method in brief: as §1
# GST-WRKY1(266-371) = GST-WRKY1(266-371) (Arabidopsis thaliana, UniProt Q9SI37 266-371); conditions: protein: recombinant; tags: GST; dsDNA, one strand shown
# Method in brief: as §1
# GST-NTL6(1-168) = GST-NTL6(1-168) (Arabidopsis thaliana, UniProt Q9SCK6 1-168); conditions: protein: recombinant; tags: GST; chain copies: 2; dsDNA, one strand shown
# Method in brief: as §1
# GST-NST2(1-184) = target: T4, GST-NST2(1-184) (Arabidopsis thaliana, UniProt Q9M274 1-184); conditions: protein: recombinant; tags: GST; chain copies: 2; dsDNA, one strand shown
# T4 sequence: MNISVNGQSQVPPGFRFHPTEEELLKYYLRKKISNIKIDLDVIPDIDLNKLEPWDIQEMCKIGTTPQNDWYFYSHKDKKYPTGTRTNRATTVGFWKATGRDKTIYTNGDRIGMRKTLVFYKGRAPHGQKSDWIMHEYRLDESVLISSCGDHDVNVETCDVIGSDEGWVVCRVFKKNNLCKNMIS
# Method in brief: as §1
# GST-ANAC092(1-176) = target: T5, GST-ANAC092(1-176) (Arabidopsis thaliana, UniProt Q9FKA0 1-176); conditions: protein: recombinant; tags: GST; chain copies: 2; dsDNA, one strand shown
# T5 sequence: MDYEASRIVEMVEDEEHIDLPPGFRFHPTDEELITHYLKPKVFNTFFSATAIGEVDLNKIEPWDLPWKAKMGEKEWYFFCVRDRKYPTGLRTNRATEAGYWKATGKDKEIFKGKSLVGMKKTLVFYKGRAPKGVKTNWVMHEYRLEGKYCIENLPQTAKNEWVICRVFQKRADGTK
# Method in brief: as §1
# GST-ANAC019 NAC domain = target: T6, GST-ANAC019 NAC domain (Arabidopsis thaliana, UniProt Q9C932 14-162); conditions: protein: recombinant; tags: GST; chain copies: 2; dsDNA, one strand shown
# T6 sequence: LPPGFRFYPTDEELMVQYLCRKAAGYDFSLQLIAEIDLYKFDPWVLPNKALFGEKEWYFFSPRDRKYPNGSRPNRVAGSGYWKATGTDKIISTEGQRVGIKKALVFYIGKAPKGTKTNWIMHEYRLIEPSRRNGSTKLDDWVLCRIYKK
# Method in brief: as §1
# GST-NTL8 NAC domain = target: T7, GST-NTL8 NAC domain (Arabidopsis thaliana, UniProt Q9XIN7 14-156); conditions: protein: recombinant; tags: GST; chain copies: 2; dsDNA, one strand shown
# T7 sequence: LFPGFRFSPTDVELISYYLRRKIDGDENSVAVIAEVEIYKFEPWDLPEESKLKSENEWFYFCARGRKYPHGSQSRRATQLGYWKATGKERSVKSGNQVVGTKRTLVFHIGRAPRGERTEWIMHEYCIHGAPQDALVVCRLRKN
# Method in brief: as §1
# GST-ANAC055(1-171) = target: T8, GST-ANAC055(1-171) (Arabidopsis thaliana, UniProt Q9LDY8 1-171); conditions: protein: recombinant; tags: GST; chain copies: 2; dsDNA, one strand shown
# T8 sequence: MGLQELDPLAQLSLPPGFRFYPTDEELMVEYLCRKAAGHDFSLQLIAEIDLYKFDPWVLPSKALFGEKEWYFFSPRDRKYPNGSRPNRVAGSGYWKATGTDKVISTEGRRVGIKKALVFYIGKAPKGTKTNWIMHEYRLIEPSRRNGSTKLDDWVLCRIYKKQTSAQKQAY
# Method in brief: as §1
# GST-NAP(1-166) = target: T9, GST-NAP(1-166) (Arabidopsis thaliana, UniProt O49255 1-166); conditions: protein: recombinant; tags: GST; chain copies: 2; dsDNA, one strand shown
# T9 sequence: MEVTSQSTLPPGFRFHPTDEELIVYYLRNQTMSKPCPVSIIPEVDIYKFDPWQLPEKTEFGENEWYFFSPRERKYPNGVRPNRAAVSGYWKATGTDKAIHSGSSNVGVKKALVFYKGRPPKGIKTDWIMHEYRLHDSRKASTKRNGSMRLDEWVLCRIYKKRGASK
# Method in brief: as §1
# GST-NTL6(1-168), sequence (Q9SCK6 1-168): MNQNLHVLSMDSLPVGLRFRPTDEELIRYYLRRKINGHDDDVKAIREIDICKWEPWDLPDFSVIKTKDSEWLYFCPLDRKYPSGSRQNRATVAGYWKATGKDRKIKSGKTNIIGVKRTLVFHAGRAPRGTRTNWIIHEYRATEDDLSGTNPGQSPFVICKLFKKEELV
# GST-WRKY1(266-371), sequence (Q9SI37 266-371): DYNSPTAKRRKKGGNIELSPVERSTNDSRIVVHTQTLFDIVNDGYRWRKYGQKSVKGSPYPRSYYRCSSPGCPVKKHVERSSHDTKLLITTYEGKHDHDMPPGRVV
Sequence,binding signal (GST-ATAF1 NAC domain) [E-score],binding signal [1] [E-score],binding signal (GST-SND1(1-203)) [E-score],binding signal (GST-WRKY1(266-371)) [E-score],binding signal (GST-NTL6(1-168)) [E-score],binding signal (GST-NST2(1-184)) [E-score],binding signal (GST-ANAC092(1-176)) [E-score],binding signal (GST-ANAC019 NAC domain) [E-score],binding signal (GST-NTL8 NAC domain) [E-score],binding signal (GST-ANAC055(1-171)) [E-score],binding signal (GST-NAP(1-166)) [E-score]
TAAAGTCA,0.0969,0.0547,0.0751,0.465,,,,,,,
AGCGTTGA,,0.0576,0.0527,0.401,0.0737,0.0637,,,,,
CTGTTGAC,,0.0644,0.0669,0.48,,,0.105,0.107,,,
AGGAAAGG,,,0.136,,0.0725,0.064,0.0968,0.0699,0.44,,
AAAGTCAA,0.118,,0.118,0.49,0.0854,0.0787,,,,0.0717,
AATTGACT,0.141,0.0602,0.0673,0.46,0.0713,0.125,,,,0.0891,
GCTTTCCC,,0.117,0.0912,,0.142,,0.124,0.0714,0.423,,
CTTAGTCA,0.101,,0.118,0.424,0.243,,,,0.091,,
CTTTGACC,,,0.0526,0.488,,,0.051,,,,
GGGGAAAC,,0.217,0.209,,0.17,,0.177,0.152,0.412,,0.12
CTTAAGGA,,,0.265,0.07,0.401,0.0872,,,0.179,,
CGTAGTCA,0.117,,0.161,0.405,,,,0.0805,,,
GGGGGAAA,,0.139,0.147,,0.314,,0.117,0.12,0.472,,
CTGACTTC,,,0.0589,0.412,,,,0.0546,0.113,,
GAAGTAAC,0.0921,0.325,0.333,,0.381,0.301,0.249,,0.413,0.106,
TAGGGAAA,0.088,0.115,0.0953,,0.177,,0.106,0.0861,0.438,,
